High-throughput results (PubChem BioAssay)
Marburg entry inh: qHTS for inhibitors of binding or entry into cells for Marburg Virus | Marburg virus pseudotyped entry inhibition, cell reporter | Potency, µM (highest dose often 37.8 µM), inactives show top-dose activity change, negative = inhibition, actives largely listed as inhibitors | 1.8% of 300,000 active; calls by dose curve; tested in HEK293 cells; also: potency is read from the fitted curve at half-maximal effect
HCV inh: qHTS Assay for Inhibitors of Hepatitis C Virus (HCV) | 3.4% of 340,000 active | AID 651820, 2012 | Huh7.5.1 HCVcc-Cre infection, luciferase reporter, 44 h | Potency, µM (top dose mostly 41.8 µM), inactives show at the highest dose activity change, negative = inhibition, hits mostly inhibitors; active = well fitted inhibition curve with a large enough effect; inconclusive = small, poorly fitted or top-dose-only effect, or another doubt; inactive = no such curve, though single readings can be large or run the other way; also: potency is read from the fitted curve at half-maximal effect
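Whole-lifecycle infectious HCVcc-Cre system; cells 1,000/well, compound then virus (~0.5 moi) added 4 h after plating, 44 h culture. Luciferase read 15 sec following 15 min substrate incubation, room temp.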
HCMV antiviral: qHTS Assay for inhibitors of the human cytomegalovirus (HCMV) | HFF cells, HCMV-luciferase reporter, 72 h; active compounds read low | 4.5% of 410,000 active | activity change, negative = inhibition, % at 57.5 µM; in the data active = activity change below about -60%; inconclusive = no clear call, values can overlap the other calls; inactive = above about -39%
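Steps: HFFs plated, 16 h 37C; compounds added; HCMV-luciferase added to MOI 1 PFU/cell; 72 h 37C; OneGlo reagent, 5 min room temperature; luminescence read, normalized to controls.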
VACV mCherry inh: qHTS for Stage-Specific Inhibitors of Vaccinia Orthopoxvirus: mCherry Reporter Primary qHTS. Vaccinia virus mCherry reporter infection, fluorescence. Potency, µM (top dose mostly 36.5 µM), for the others: at the top dose activity change, negative = inhibition, most hits filed as inhibitors. 0.63% of 310,000 active; calls by dose curve; tested in A549 cells; also: potency is read from the fitted curve at half-maximal effect; nearly all actives have a fitted effect of over 35% in size
Lassa entry inh: qHTS for Inhibitors of binding or entry into cells for Lassa Virus | 1.2% of 300,000 active | Potency, µM (highest dose often 37.9 µM), for inactives: at the highest dose activity change, negative = inhibition, usual class: inhibitors | Lassa virus pseudotype entry inhibition, cell reporter | AID 540256, 2011; calls by dose curve; tested in HEK293 cells; also: potency is read from the fitted curve at half-maximal effect; nearly all actives have a fitted effect of over 50% in size
Vaccinia Venus: qHTS for Stage-Specific Inhibitors of Vaccinia Orthopoxvirus: Venus Reporter Primary qHTS | 0.46% of 330,000 active | Potency, µM (highest dose often 36.5 µM), inactives show top-dose activity change, negative = inhibition, hits mostly inhibitors | AID 720580, 2013 | Vaccinia virus Venus reporter expression, fluorescence; calls by dose curve; tested in A549 cells; also: potency is read from the fitted curve at half-maximal effect; nearly all actives have a fitted effect of over 30% in size
Numbers without * were called inactive; [ ] = remark or other dose. Sampled rows, rich in hits. Any-hit rate of the full collection: about 7.8%. % is scaled to controls: 0 for no effect and ±100 for the full control effect.

`CC(C)COc1ccc(N)cc1OCC(C)C` gave Marburg entry inh 17%[46.1 µM], HCV inh 2.8µM*, HCMV antiviral -39, VACV mCherry inh 4%, Lassa entry inh 0% and Vaccinia Venus 9%.
`COCCN(Cc1ccco1)C(=O)C1CCCN(c2ncnc3c2nc2n3CCCCC2)C1` (configuration not stated) gave Marburg entry inh inconclusive, HCV inh 7%, HCMV antiviral -18, VACV mCherry inh -14%, Lassa entry inh 11µM* and Vaccinia Venus -17%.
`C/C(=N\Nc1nc2ccccc2[nH]1)c1ccc(N2CCOCC2)cc1` gave Marburg entry inh inconclusive, HCV inh inconclusive, HCMV antiviral 100, VACV mCherry inh -18%, Lassa entry inh 10µM* and Vaccinia Venus -12%.
For CCc1ccccc1NC(=S)N(CCc1ccncc1)C(C)C the results were HCV inh 10% and HCMV antiviral -93*.
Cc1nc(N)sc1C(=O)N/N=C/c1c[nH]c2ccccc12 was read as Marburg entry inh 2.9µM*, HCV inh -22%, HCMV antiviral 62, VACV mCherry inh -29%, Lassa entry inh 10% and Vaccinia Venus 0%.
Screening CCCCN1C(=O)/C(=C/C=C/c2ccco2)C(=O)NC1=S returned Marburg entry inh 2%[46.1 µM], HCV inh -5%, HCMV antiviral 20, VACV mCherry inh -15%, Lassa entry inh 6% and Vaccinia Venus 50%.
`CC(=O)N/C(=C\c1ccccc1)C(=O)OCC(=O)NC1CCCC1` gave Marburg entry inh 11%, HCV inh 5%, HCMV antiviral -16, VACV mCherry inh inactive, Lassa entry inh 4% and Vaccinia Venus -14%.
O=C(NCCOC(=O)c1ccc(C(=O)OCCNC(=O)c2cccnc2)s1)c1cccnc1 was read as Marburg entry inh -5%, HCV inh 22µM*, HCMV antiviral -5 and Lassa entry inh 0%.
Screening CCn1c(N)c(C(=O)NCC2CCCO2)sc1=S (configuration not stated) returned Marburg entry inh 3%, HCV inh 17%, HCMV antiviral 13, Lassa entry inh 14% and Vaccinia Venus -4%.
Screening Cc1ccc(F)cc1S(=O)(=O)NCc1nc(N2CCCC2)c2cccc(C)c2n1 returned VACV mCherry inh inactive and Vaccinia Venus -15%.
`Cc1cc[n+](CC(=O)c2ccc(F)cc2)cc1` gave VACV mCherry inh -16% and Vaccinia Venus -8%.
Cc1ccccc1CN1CCN2C=C(C(=O)NCC3CC3)OC2=NC1=O was read as HCMV antiviral 11.
Screening Cc1cccc(N2C(S)=C(C#N)C(=O)NC2c2ccco2)c1 (configuration not stated) returned Marburg entry inh inconclusive, HCV inh 3%, HCMV antiviral -68*, VACV mCherry inh -15%, Lassa entry inh 9%[46.1 µM] and Vaccinia Venus -20%.
`CCN(CC(=O)NCc1cccs1)S(=O)(=O)c1ccc(F)cc1` gave Marburg entry inh 23%, HCV inh -6%, HCMV antiviral -31, VACV mCherry inh -1%, Lassa entry inh 1% and Vaccinia Venus -2%.
CCOC(=O)c1c(NC(=O)CSc2cn(CCNC(=O)c3ccccc3OC)c3ccccc23)sc2c1CCC2 was read as Marburg entry inh 13µM*, HCMV antiviral -6, VACV mCherry inh -20%, Lassa entry inh inconclusive and Vaccinia Venus -13%.
Cc1sc(NC(=O)c2ccc(Br)s2)c(C(N)=O)c1C was read as Marburg entry inh inconclusive, HCV inh 11µM*, HCMV antiviral 209 and Lassa entry inh inconclusive.
